Screening data (PubChem)
MITF act – MITF TRPM1 promoter activation in melanoma cells | AID 588334 | 300,000 tested, 0.75% active | SK-MEL-5 TRPM1-promoter luciferase, 24 h; % of positive control, neutral wells = 0 | activation, % at 12.5 µM;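 active = mean activation of at least 80% with every replicate also reaching 80%; inconclusive = mean reaches 80% but some replicate falls short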
Wnt bcat act – activates Wnt/beta-catenin signaling in a reporter cell assay | activator, plate reader | 300,000 tested, 1.2% active | activation, % at 9.35 µM; in the data active = activation above about 30%, passing the limit was not always enough; inconclusive = no clear call, values can overlap the other calls
TRPM1 prom inh – inhibitors of MITF-driven TRPM1 promoter in melanoma cells. SK-MEL-5 TRPM1 promoter luciferase, 24 h. inhibition, % at 12.5 µM. 330,000 tested, 0.83% active. AID 488899;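 active = mean inhibition across replicates of 60% or more, whatever share of single replicates reaches that level; inconclusive = some that reach 60%, reason not given; inactive = mean inhibition across replicates below 60%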
esBAF inh – inhibitors of esBAF chromatin remodeling in mouse ES cells; Bmi1-luciferase knock-in reporter, 24 h; 100% = twice the neutral-well signal; reporter increase, % at 12.5 µM; 350,000 tested, 2% active; AID 602393; in the data active = activation above about 40%; inconclusive = no clear call, values can overlap the other calls;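 also: a rise in the Bmi1 reporter signal indicates esBAF inhibition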
EBV LMP1 NFkB – inhibitors of Epstein-Barr LMP1-induced NF-kappaB reporter; LMP1-induced NF-kappaB luciferase reporter cells, luminescence; inhibition, % at 12.5 µM; 350,000 tested, 0.69% active; AID 504558; in the data active = inhibition above about 41%; inconclusive = no clear call, values can overlap the other calls
Statin myotox sup – suppression of simvastatin myotoxicity; rescue of ATP level, % at 7.49 µM; AID 602340; 330,000 tested, 0.78% active; C2C12 myotubes + simvastatin, ATP luminescence, 48 h; scaled: DMSO 0, geranylgeraniol control 100;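 active = mean ATP rescue above about 67%, or every replicate alone reaching that limit, limit read from the data, passing the limit was not always enough; inconclusive = no clear call, values can overlap the other calls; inactive = mean under the limit and some replicate under it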;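 also: myotubes were challenged with 10 µM simvastatin during compound exposure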
Numbers stand for hits; n = inactive; u = inconclusive; x = not tested or not shown. Compounds with a hit are over-represented: about 4% of the library has one in this group of screens.

SMILES | MITF act | Wnt bcat act | TRPM1 prom inh | esBAF inh | EBV LMP1 NFkB | Statin myotox sup
Nc1nc(SCC(=O)Nc2ccc(Cl)cc2)[nH]c(=O)c1-c1ccccc1 | n | n | n | n | n | 121.8
O=C(O)c1cc(N/N=C/C=C/c2ccccc2[N+](=O)[O-])ccc1Cl | n | 60.4 | n | n | n | n
CC(C)Oc1ccc(C2CC(=O)N(c3cccc(C(=O)O)c3)C2=O)cc1 (stereo unspecified) | n | n | n | 56 | n | n
CCCn1cnc2c(SCc3ccccc3Cl)nc(N)nc21 | n | n | n | 48 | n | n
CC(=O)Nc1ccc(/C(C)=N/NC(=O)c2ccncc2)cc1 | n | n | n | n | n | n
CN(C)S(=O)(=O)c1cccc(-c2cn3cc(Cl)ccc3n2)c1 | n | x | n | 45 | n | n
CCOC(=O)c1oc2nc3c(cc2c1N)CCCC3 | x | 37 | x | n | x | n
CN(C)c1ccc(N=Nc2ccc3ncccc3c2)cc1 | n | n | n | n | n | n
C[C@H]1CN([C@@H](C)CO)C(=O)c2c(c3ccccc3n2C)-c2ccccc2CO[C@@H]1CN(C)C(=O)Nc1cccc(F)c1 | x | x | x | n | x | x
O=C(NC1CCN(Cc2ccccc2)C1)c1cccc(S(=O)(=O)N2CCOCC2)c1 (stereo unspecified) | n | n | n | x | n | x
Cc1ccc(S(=O)(=O)N2CCN(C(=O)CCCOc3ccc(Cl)cc3C)CC2)cc1 | n | n | n | n | n | n
CCn1ccc(C(=O)Nc2ccc(Cl)cn2)n1 | x | 32.1 | x | 48.4 | n | n
O=C1c2cccc3c(O)ccc(c23)C(=O)N1c1ccc(Cl)cc1 | n | n | n | n | 60.2 | n
Cc1cccc(-c2cc3nc(C)cc(NCCCn4ccnc4)n3n2)c1 | n | n | n | n | n | n
Cc1cc(Cl)c2oc(C(=O)N(CCO)Cc3ccccc3)c(C)c2c1 | n | n | n | n | n | n
CCOC(=O)c1nn(C23CC4CC(CC(C4)C2)C3)c2c1C(=O)N(c1ccc(C)cc1)C2=O | n | x | n | n | n | 121
C[C@H]1CN([C@@H](C)CO)C(=O)Cc2cc(N(C)C)ccc2O[C@H]1CN(C)CC1CC1 | x | x | x | n | x | n
CC(NC(=O)C1CC=CCC1C(=O)O)C1CC2CCC1C2 (stereo unspecified) | n | n | n | n | n | 98
CCCc1cc(=O)n2nc(N3CCC(C(=O)NCc4ccc(C)o4)CC3)sc2n1 | n | n | n | n | n | n
CC1Sc2ccc(C(=O)OCc3ccccc3Cl)cc2NC1=O (stereo unspecified) | 186.1 | u | n | x | n | n
CCN=C1S/C(=C\c2ccc(O)c(OCC)c2)C(=O)N1CC | n | n | n | x | n | x
CCOC(=O)Nc1sc2c(c1C#N)CCCC2 | 91 | x | n | n | n | n
c1cnc(SCCCOc2ccc3ccccc3c2)nc1 | n | n | n | n | n | n
O=C(Nc1ccccc1F)NC1CCCCCCC1 | n | n | n | 53.9 | n | n
O=[N+]([O-])c1cnc(Sc2ccncn2)c([N+](=O)[O-])c1 | x | n | x | n | n | n
SMILES | MITF act | Wnt bcat act | TRPM1 prom inh | esBAF inh | EBV LMP1 NFkB | Statin myotox sup
C=Cc1ccc(CSc2cc(C)nc3nc(C)nn23)cc1 | n | n | n | n | n | n
Cc1cccc(Nc2nc(N)nc(CSc3nccn3C)n2)c1 | x | x | n | 53 | n | n
O=C(NC1CCCC1)C(c1ccsc1)N(Cc1ccco1)C(=O)Cc1cccs1 (stereo unspecified) | n | x | n | n | n | 118.1
O=C1C=C(NC2=CC3OC(c4ccccc4)OCC3OC2=O)CCC1 (stereo unspecified) | n | n | 65 | x | n | x
O=[N+]([O-])c1cccc(C=NN2CCCCCC2)c1 | n | n | n | 78.8 | n | n
O=C(NNS(=O)(=O)c1ccc(Cl)cc1)c1cc(-c2ccccc2)n[nH]1 | n | n | n | n | n | n
CC1=NN(c2nc(-c3ccc(C)cc3)cs2)C(=O)C1N=Nc1cccc(O)c1 (stereo unspecified) | n | n | n | n | n | n
CO[C@@H]1CN(C)C(=O)c2cc(NS(=O)(=O)c3ccccc3)ccc2OC[C@H](C)N(C)C[C@H]1C | x | x | x | n | x | n
CCc1ccc(NC(=O)CCn2ccnc2C)cc1 | x | n | n | n | n | x
Cc1ccc(C(=O)Nn2cnnc2)cc1Cl | x | n | n | n | n | n
C[C@@H]1CN([C@@H](C)CO)C(=O)c2cc(C3=CCCCC3)cnc2O[C@H]1CN(C)C(=O)Nc1ccccc1 | x | x | x | n | x | n
Cc1ccc(NC(=O)CS(=O)CC(=O)N(CC(=O)NC2CCCC2)c2cccc(C)c2C)cc1 (stereo unspecified) | n | n | n | n | n | n
Fc1ccc(N2CCN(Cc3ccccn3)CC2)cc1 | n | 40 | n | x | n | x
